Compound activity from PubChem.
MsrA inh = bovine MsrA inhibition | purified bovine MsrA, absorbance read-out | inhibition, % at 15.5 µM | hit rate 0.75% among 360,000 | AID 651718; in the data active = inhibition above about 4.5%;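 also: 0% = vehicle wells with enzyme and 100% = reference inhibitor wells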
rCAG binder-1 = molecules binding r(CAG) RNA repeats; r(CAG) RNA repeat, TO-PRO-1 dye displacement fluorescence; inhibition, % at 3 µM; hit rate 1.3% among 370,000; AID 651821;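 active = inhibition above the plate cutoff, the mean of all test compounds on that plate plus 3 SD, cut at about 35% in these data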;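 also: 0% = DMSO alone and 100% = 100 µM mitoxantrone as full dye displacement; higher means more dye released from RNA so lower well fluorescence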
NadD inh = blocks S. aureus nicotinate mononucleotide adenylyltransferase. purified NadD enzyme, colorimetric absorbance read-out. inhibition, % at 20 µM. hit rate 0.78% among 360,000. AID 602399; in the data active = inhibition above about 26%
bovine MsrA act = activates bovine MsrA enzyme; activation, % at 10.6 µM; hit rate 0.3% among 360,000; purified bovine MsrA, absorbance read-out; in the data active = activation above about 7.5%;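 also: 0% = vehicle and 100% = reference activator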
rCAG bind conf = r(CAG) RNA repeat binding, confirmation; TO-PRO-1 dye displacement fluorescence; inhibition, % at 3 µM; hit rate 70% among 4,300; AID 652065; shares compounds with rCAG binder-1;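 active = inhibition above a per-plate cutoff, the mean inhibition of sample wells plus 3 SD, cut at about 35% in these data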;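 also: loss of TO-PRO-1 fluorescence as compound displaces dye from 1x1 AA loop RNA; 0% = DMSO only wells and 100% = 100 µM mitoxantrone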
DNA CAG counter = DNA CAG dye complex inhibition counter-screen; shares compounds with rCAG binder-1; d(CAG) DNA oligo TO-PRO-1 dye displacement, fluorescence; inhibition, % at 3 µM; hit rate 94% among 4,300;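 active = inhibition above its plate's cutoff, the mean test-well inhibition plus 3 SD, cut at about 4.8% in these data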;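 also: 0% = DNA dye mix with DMSO and 100% = 100 µM mitoxantrone; hits displace the dye from DNA and so lower well fluorescence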
DNA CAG DR = disrupts DNA CAG TO-PRO-1 complex in dose response. DNA CAG/GTC duplex TO-PRO-1 dye displacement fluorescence. IC50, µM. shares compounds with rCAG binder-1. AID 686960. hit rate 20% among 250; in the data active = IC50 below about 10 µM
dCAG TOPRO ctr = DNA CAG dye complex inhibition, late stage dose response; IC50, µM; d(CAG) DNA duplex TO-PRO-1 dye displacement, fluorescence; hit rate 80% among 30; shares compounds with rCAG binder-1
rCAG binder-2 = r(CAG) repeat RNA binding, TO-PRO-1 displacement. shares compounds with rCAG binder-1. r(CAG) RNA TO-PRO-1 dye displacement, fluorescence. IC50, µM. hit rate 100% among 30. AID 720651
The depositor's hits bear a star. The list is not random: actives were taken first. Their share in the collection is about 2.7%. Unless noted, no rule for the calls is given here.

For COc1cc(C2(C#N)CCN(C)CC2)cc(OC)c1OC the results were MsrA inh 0, rCAG binder-1 0, NadD inh -2 and bovine MsrA act -1.
`N#CC1c2ccccc2-n2nncc2CN1C(=O)CCc1ccccc1` (stereo not given) gave MsrA inh 0, rCAG binder-1 2, NadD inh 0 and bovine MsrA act -1.
For CN(C)[C@@H]1C(=O)C(C(N)=O)=C(O)[C@@]2(O)C(=O)C3=C(O)c4c(O)cccc4[C@@](C)(O)C3[C@H](O)C12 (stereo not given in full) the results were MsrA inh 1, rCAG binder-1 55*, NadD inh 20, bovine MsrA act -6, rCAG bind conf 21 and DNA CAG counter 7.5*.
Screening O=C1NC(=O)N(Cc2ccccc2)C(=O)/C1=C\c1ccco1 returned MsrA inh 0, rCAG binder-1 48*, NadD inh 10, bovine MsrA act -2, rCAG bind conf 35* and DNA CAG counter 11*.
CCN(CC)C(=O)c1ccc2c(c1)C1C(Cl)C(Sc3ccccc3[N+](=O)[O-])CC1C(C(=O)O)N2 (stereo not given) was read as NadD inh 21 and bovine MsrA act -7.
CCCCNC(=S)N1CCn2cccc2C1c1cccnc1 (stereo not given) was read as MsrA inh 1, rCAG binder-1 -5, NadD inh 3 and bovine MsrA act -2.
Screening CCOC(=O)[C@]12Cc3ccccc3[C@H]1N(CCC(=O)OC)C(=O)c1cc(OC)ccc12 returned MsrA inh 0, rCAG binder-1 0, NadD inh 11 and bovine MsrA act -3.
COCCNC(=O)c1ccc(N2CC3CC(C2)c2cccc(=O)n2C3)c([N+](=O)[O-])c1 (stereo not given) was read as MsrA inh 0, rCAG binder-1 -2, NadD inh -3 and bovine MsrA act -4.
For O=C(O)Cn1cc(/C=C2\C(=O)NC(=O)N(Cc3ccco3)C2=O)c2ccccc21 the results were MsrA inh 1, rCAG binder-1 45*, NadD inh 6, bovine MsrA act -5, rCAG bind conf 62* and DNA CAG counter 23*.
For C=CCn1c(O)c(/C(C)=N/NC(=S)Nc2ccccc2)c(=O)[nH]c1=O the results were MsrA inh 2, rCAG binder-1 37*, NadD inh -5, bovine MsrA act 5, rCAG bind conf 44* and DNA CAG counter 13*.
`O=C(CSC1c2ccccc2-c2ccccc21)N/N=C/c1ccccc1O` gave MsrA inh 0, rCAG binder-1 5, NadD inh -3 and bovine MsrA act -9.
For Cc1cc(C)c(C)c(C(O)(C(=O)O)c2ccccc2)c1 (stereo not given) the results were MsrA inh -2, rCAG binder-1 4, NadD inh -2 and bovine MsrA act -8.
For O=C(N/N=C/c1c(O)n(C2CCCCC2)c(=S)[nH]c1=O)c1ccccc1 the results were MsrA inh 1, rCAG binder-1 16, NadD inh 3 and bovine MsrA act -3.
For O=C1NC(=O)C2(Cc3cc([N+](=O)[O-])ccc3N3CCN(C(=O)c4ccccc4)CC32)C(=O)N1 (stereo not given) the results were MsrA inh 2, rCAG binder-1 2, NadD inh 1 and bovine MsrA act -3.
`COc1ccc(CN2C(=O)NC(=O)/C(=C/c3ccoc3)C2=O)cc1` gave MsrA inh 2, rCAG binder-1 53*, NadD inh 10, bovine MsrA act -7, rCAG bind conf 45* and DNA CAG counter 17*.
For COP(=S)(OC)Oc1ccc(Sc2ccc(OP(=S)(OC)OC)cc2)cc1 the results were MsrA inh -1, rCAG binder-1 39*, NadD inh 22, bovine MsrA act -3, rCAG bind conf 19 and DNA CAG counter 7.6*.
`O=C1NC(=O)N(Cc2ccco2)C(=O)/C1=C/c1cccn1CCOc1ccccc1Cl` gave MsrA inh -1, rCAG binder-1 49*, NadD inh 13, bovine MsrA act -5, rCAG bind conf 11 and DNA CAG counter 5.7*.
For O=C1NC(=O)N(Cc2ccc(F)cc2)C(=O)/C1=C\C=C\c1ccco1 the results were MsrA inh -1, rCAG binder-1 52*, NadD inh 13, bovine MsrA act -4, rCAG bind conf 18 and DNA CAG counter 7.6*.
Screening O=C(O)c1cccc2c1NC(c1cccc([N+](=O)[O-])c1)C1CC(Sc3ccccc3[N+](=O)[O-])C(Cl)C21 (stereo not given) returned MsrA inh 1, rCAG binder-1 76*, NadD inh 60*, bovine MsrA act -9, rCAG bind conf 92* and DNA CAG counter 74*.
Screening O=c1[nH]c2ccccc2n1C1CCN(C(CCc2ccccc2)c2nnnn2C2CCCC2)CC1 (stereo not given) returned MsrA inh 1, rCAG binder-1 2, NadD inh 8 and bovine MsrA act -1.
CCC(C)n1c(O)c(/C=N/N2CCOCC2)c(=O)[nH]c1=S (stereo not given) was read as MsrA inh 2, rCAG binder-1 36*, NadD inh -3, bovine MsrA act 3, rCAG bind conf 2 and DNA CAG counter 0.
For O=C(N/N=C1/CN2CCC1CC2)c1cc2ccccc2cc1O the results were MsrA inh 2, rCAG binder-1 49*, NadD inh 9, bovine MsrA act -1, rCAG bind conf 7 and DNA CAG counter 2.
`COc1ccc(OC)c(CN2CCN(C(=O)Cc3ccccc3)CC2)c1` gave MsrA inh 0, rCAG binder-1 -11, NadD inh -2 and bovine MsrA act -3.
For CC(C)C[C@H](NP(=O)(O)O[C@@H]1O[C@@H](C)[C@H](O)[C@@H](O)[C@H]1O)C(=O)N[C@@H](Cc1c[nH]c2ccccc12)C(=O)O the results were MsrA inh -1, rCAG binder-1 1, NadD inh 5 and bovine MsrA act -3.
`CCCCN1C(=O)/C(=C/C=C/c2ccco2)C(=O)NC1=S` gave MsrA inh 1, rCAG binder-1 76*, NadD inh 4, bovine MsrA act -5, rCAG bind conf 66*, DNA CAG counter 26*, DNA CAG DR 3.1*, dCAG TOPRO ctr 3.1* and rCAG binder-2 1.4*.
CCOc1ccc(/C=C2/C(=O)NC(=O)N(CCc3ccc(F)cc3)C2=O)cc1 was read as MsrA inh -1, rCAG binder-1 35*, NadD inh 4, bovine MsrA act -11, rCAG bind conf 3 and DNA CAG counter 2.
`Nc1ccc(Sc2ccc(N)cc2)cc1` gave MsrA inh 0, rCAG binder-1 4, NadD inh 3 and bovine MsrA act -3.
